# Reference: PubChem BioAssay (NCI)
# About 83,000 compounds went through this panel and 20% of them were active in at least one assay; those are over-represented in the sample as a whole.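 How to read the values: 0–100, growth inhibition (40 = 60% inhibited); 0, no net growth; -100 to 0, cell death (-40 = 40% of starting cells died; -100 = all dead).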 The source made the active and inactive calls. Rule for the calls: active = growth percent below 10; inactive = the rest.
# System: KM12 colon
# Assay: NCI-60 one-dose screen, 48 h (100 = growth as untreated, 0 = no growth, -100 = all killed)
# Details: 10 µM unless noted
row,SMILES,growth
1,CCOC(=O)N1CCN(CCCCOc2ccc(C(C)(C)CC)cc2)CC1,95.6% (inactive)
2,COC1=C(Br)C(=O)C(OC)=C(Br)C1=O,101% (inactive)
3,Cc1cc(C)nc(NC(N)=NCCc2ccccc2)n1,22.5% (inactive)
4,Cc1nn(-c2ccc(Cl)cc2)c(=O)n1CCn1cnc2ccccc21,121% (inactive)
5,Brc1ccc(Cn2nnnc2-c2ccn(-c3ccccc3)n2)cc1,80.6% (inactive)
6,O=C1C=C(C(O)c2ccc(O)cc2)C(=O)c2ccccc21 (centres undefined),107% (inactive)
7,CCCC(=O)N1CCCCC1CC (centres undefined),108% (inactive)
8,O=[N+]([O-])c1ccc(/C=N\Nc2ccccc2)cc1,36.1% (inactive)
9,Nc1nc(N)c2nc3c(nc2n1)CCCCCCCCCC3,61.4% (inactive)
10,NC(=O)[C@@H]1CC2CCC1C2 (some centres undefined),102% (inactive)
11,C[N+](C)(CCCCCC[N+](C)(C)C1c2ccccc2-c2ccccc21)C1c2ccccc2-c2ccccc21,111% (inactive)
12,O=C(c1ccccc1)C(CN1CCOCC1)c1ccccc1 (centres undefined),20.8% (inactive)
13,COCCNC1=C(Cl)C(=O)c2ccccc2C1=O,83.3% (inactive)
14,CC(C)(C)CC(C)(C)c1ccc(OCCOCC[N+](C)(C)CC(=O)[O-])cc1,112% (inactive)
15,O=C(N/N=C\c1c(O)ccc2ccccc12)C1CC1,51.6% (inactive)
16,COc1cc2nc(Cl)nc(Nc3cccc(C(=O)/C=C/c4ccc(F)cc4)c3)c2cc1OC,28.4% (inactive)
17,O=[N+]([O-])c1cccc(/C=N\Nc2ccccc2)c1,38.8% (inactive)
18,Oc1ccccc1/C=N\NC(=S)Nc1ccc(F)cc1,23.2% (inactive)
19,O=C1c2ccccc2C(=Cc2ccccc2)c2ccccc21,-26.6% (active)
20,O=C(/C(=C(\C(=O)c1ccccc1)c1ccccc1)c1ccccc1)c1ccccc1,17.1% (inactive)

row,SMILES,growth
1,Nc1c(Cl)cc(N=Nc2ccccc2)cc1Cl,85.7% (inactive)
2,Oc1cccc2oc(=S)[nH]c12,115% (inactive)
3,O=C(/C=C\c1ccc2c(c1)OCO2)/C=C/c1ccc2c(c1)OCO2,8.55% (active)
4,O=C(O)c1cccc2c1Cc1cc([N+](=O)[O-])ccc1-2,109% (inactive)
5,Cn1cc(-c2csc(-c3cn(CCCN4CCCCC4)c4ccc(Br)cc34)n2)c2cccnc21,9.18% (active)
6,O=C(O)c1cccc2c1C(=O)N(c1ccc3c(c1)Cc1ccccc1-3)C2=O,109% (inactive)
7,CN(C)c1ccc(N)c2ccccc12,62.7% (inactive)
8,Cc1ccc2c(c1)c1nc3cc(C)c(C)cc3nc1n2CCN(C)C,21.7% (inactive)
9,O=[N+]([O-])c1ccc(N/N=C(\C(=N/Nc2ccc([N+](=O)[O-])cc2[N+](=O)[O-])c2ccccc2)c2ccccc2)c([N+](=O)[O-])c1,88.5% (inactive)
10,OCC12CCCC(CO)(COC1)C2O (centres undefined),107% (inactive)
11,O=C1C=Cc2ncccc2C1=O,104% (inactive)
12,O=C(NC1=CC(=O)c2ccccc2C1=O)c1ccccc1,11.2% (inactive)
13,COc1c(N)c2c(c([N+](=O)[O-])c1OC)C(=O)OC2,107% (inactive)
14,CC1c2ccccc2N(S(=O)(=O)c2ccccc2)C1C (centres undefined),60% (inactive)
15,COc1ccc(/C=C/C(=O)c2ccc([N+](=O)[O-])cc2)cc1,98.6% (inactive)
16,c1ccc(C2Cc3ccccc3C2=NC2CCCCC2)cc1 (centres undefined),112% (inactive)
17,O=C(CI)Nc1ccc(O)c2ccccc12,64.8% (inactive)
18,[B-][N+](CC)(CC)c1ccccc1,105% (inactive)
19,CC(C)(C)c1ccc(OCCCCCCCN2CCNCC2)cc1,36.1% (inactive)
